Assay results: PubChem BioAssay AID1851 (National Center for Advancing Translational Sciences (NCATS), 2009)
Screen size: about 16,000 compounds; about 5,700 (36%) were called active. Inconclusive results (about 24%) are left out. Calls come from the whole dose curve; as a rule, active = well fitted curve in the direction sought with a large enough effect; inconclusive = small, poorly fitted or top-dose-only effect, or effect the other way; inactive = no such curve, though single readings can be large or run the other way. The list shows a part of the results.

Target: Cytochrome P450 1A2 (Homo sapiens) (UniProt P05177)
Sequence (P05177 whole entry, looked up): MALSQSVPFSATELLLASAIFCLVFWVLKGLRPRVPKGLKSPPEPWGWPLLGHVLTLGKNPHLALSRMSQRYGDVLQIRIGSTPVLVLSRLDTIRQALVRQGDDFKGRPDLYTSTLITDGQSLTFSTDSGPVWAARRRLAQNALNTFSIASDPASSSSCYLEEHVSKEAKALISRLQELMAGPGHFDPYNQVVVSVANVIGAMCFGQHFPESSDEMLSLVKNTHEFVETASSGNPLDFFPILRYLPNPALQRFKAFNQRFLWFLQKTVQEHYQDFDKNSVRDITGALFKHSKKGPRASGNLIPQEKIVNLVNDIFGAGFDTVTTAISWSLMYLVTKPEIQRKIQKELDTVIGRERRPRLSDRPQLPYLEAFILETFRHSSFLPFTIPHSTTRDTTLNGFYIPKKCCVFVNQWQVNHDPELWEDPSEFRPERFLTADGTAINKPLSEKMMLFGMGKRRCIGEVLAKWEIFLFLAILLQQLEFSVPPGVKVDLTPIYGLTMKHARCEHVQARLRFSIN
Assay: Cytochrome panel assay with activity outcomes
Details: recombinant CYP, pro-luciferin dealkylation, luminescence, p450-cyp1a2; series mostly up to 57.1 µM
% is set by controls: 0 for no effect and ±100 for the full control effect.

AC50, active:
N=C(N)SCCc1ccc(OCc2ccc([N+](=O)[O-])cc2)cc1 31600 nM
O=S(=O)(CC(O)COc1ccccc1Cl)c1ccccc1 (stereo not drawn) 22400 nM
Cc1c(C=O)c2ccccn2c1C(=O)c1ccncc1 1120 nM
O=c1c2ccccc2c(-c2ccccc2)nn1-c1ccc(Cl)c(Cl)c1 126 nM
NCCCCCc1nnc(SCc2ccc(Cl)cc2Cl)o1 11200 nM
CCCCc1cc(=O)oc2cc(OCC(=O)N(CC)CC)ccc12 12600 nM
Cn1c(=O)c2c(nc(C(=N)SCC(=O)O)n2C)n(C)c1=O 1260 nM
COc1cccc(-c2ccc3ncnc(NCc4cnc(C)cn4)c3c2)c1 2510 nM
COc1cc(N=C(N)N=C(N)N)c2ncccc2c1 398 nM
CCOc1ccc(-c2nnc3ccc(SC)nn23)cc1 1000 nM
Cc1cc(C(F)(F)F)n2nc(-c3cnn(C)c3C(F)(F)F)c(Cl)c2n1 178 nM
COc1ccc2[nH]cc(CCNc3ncnc4ccc(-c5cccc(C#N)c5)cc34)c2c1 2510 nM
CC(=O)c1cc(C#N)c(Oc2cccc(C(F)(F)F)c2)nc1C 1120 nM
Cc1cc(N2CCOCC2)ccc1/C=C1\SC(=O)N(C(C)C)C1=O 14100 nM

AC50, inactive:
Cc1ccc2c(c1)N(CC(=O)NC1CCCc3ccccc31)C(=O)CO2 (stereo not drawn)
O=C(Nc1ccc(S(=O)(=O)N2CCCCC2)cc1)c1ccc(CN2CCc3ccccc3C2)cc1
CCCc1ccc(-c2cc(C(=O)NN3CCOCC3)c3ccccc3n2)cc1
NS(=O)(=O)c1ccc(NS(=O)(=O)c2ccc(NC(=O)c3ccc(-c4ccccc4)cc3)cc2)cc1
O=C(O)CC/C=C\CC[C@H]1[C@@H](N2CCCCC2)[C@@H](O)C[C@@H]1OCc1ccc(-c2ccccc2)cc1
Cc1ccc(S(=O)(=O)N2CCN(Cc3ccccc3C(F)(F)F)CC2)cc1
O=C(C1CCN(S(=O)(=O)N2CCOCC2)CC1)N1CCN(c2ccccc2)CC1
O=C(O)CN(CCN(CC(=O)O)CC(=O)O)CCN(CC(=O)O)CC(=O)O
CCOC(=O)c1sc2nc3c(cc2c1N)COC(C(C)C)C3 (stereo not drawn)
COc1ccccc1N1CCN(CCN(C(=O)C2CCCCC2)c2ccccn2)CC1
Cn1c(CN2CCOCC2)nnc1SCc1ccccc1

activity, negative = inhibition, inactive:
COc1cccc([C@@H]2Oc3ccc(OC)cc3/C(=N/O[C@@H](C)c3cc(-c4c(C)cc(C)cc4C)no3)[C@@H]2O)c1 -10.9% [at 11.4 µM]
OCCCN=C1CCCCC1 -9.6% [at 11.4 µM]
CO[C@@H]1COC(=O)C/C=C\[C@@H](C)[C@@H]2C=C[C@H](O)[C@@H](COC(=O)CCC[C@H]1C)O2 1.73% [at 11.4 µM]
